The record followed here is publication PMC7862700, “An all-to-all approach to the identification of sequence-specific readers for epigenetic DNA modifications on cytosine”.

Test in all cases: DAPPL (digital affinity profiling via proximity ligation, sequencing); 10 mM Tris-HCl pH 7.5, 50 mM NaCl, 1 mM DTT, 4% glycerol, room temperature, 30 min; GST-TFs on glutathione beads, 16-mer random dsDNA library, 0.1% formaldehyde crosslink after washing; high values mean tight binding
One assay has as its target T1, FLI1 (Homo sapiens, UniProt Q01543 1-452).
T1 sequence: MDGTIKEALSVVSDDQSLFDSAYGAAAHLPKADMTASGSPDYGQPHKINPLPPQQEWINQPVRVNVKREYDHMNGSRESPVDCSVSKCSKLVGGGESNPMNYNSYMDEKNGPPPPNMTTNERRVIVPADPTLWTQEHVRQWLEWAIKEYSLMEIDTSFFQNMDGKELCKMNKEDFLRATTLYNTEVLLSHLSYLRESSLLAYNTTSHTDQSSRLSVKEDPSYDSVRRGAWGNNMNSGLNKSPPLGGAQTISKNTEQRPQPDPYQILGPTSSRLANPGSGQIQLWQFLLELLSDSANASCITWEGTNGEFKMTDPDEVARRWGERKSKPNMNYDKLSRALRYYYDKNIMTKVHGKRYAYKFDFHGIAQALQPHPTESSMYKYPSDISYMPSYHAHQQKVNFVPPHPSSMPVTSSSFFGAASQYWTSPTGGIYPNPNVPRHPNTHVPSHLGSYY
The note with it: protein: recombinant; tags: N-terminal GST; dsDNA, one strand shown. A digest of the protocol:
(§1)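 Beads coated with glutathione captured GST-fused human transcription factors that had been expressed in yeast, and the factors were then given DNA barcodes and pooled with a tag-only sample. The pools were incubated with 200 nmole of a random double-stranded 16-mer DNA library in Tris/NaCl/DTT/glycerol buffer for 30 min at room temperature, washed, crosslinked with 0.1% formaldehyde and proximity-ligated with BsaI/T4 ligase at 37 °C for 1 h. PCR amplification and Illumina NextSeq500 sequencing came last. Binding signal is each hexamer's read frequency for a factor divided by its frequency for the tag-only sample.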

Another assay has as its target T2, ELK1 (Homo sapiens, UniProt P19419 1-428).
T2 sequence: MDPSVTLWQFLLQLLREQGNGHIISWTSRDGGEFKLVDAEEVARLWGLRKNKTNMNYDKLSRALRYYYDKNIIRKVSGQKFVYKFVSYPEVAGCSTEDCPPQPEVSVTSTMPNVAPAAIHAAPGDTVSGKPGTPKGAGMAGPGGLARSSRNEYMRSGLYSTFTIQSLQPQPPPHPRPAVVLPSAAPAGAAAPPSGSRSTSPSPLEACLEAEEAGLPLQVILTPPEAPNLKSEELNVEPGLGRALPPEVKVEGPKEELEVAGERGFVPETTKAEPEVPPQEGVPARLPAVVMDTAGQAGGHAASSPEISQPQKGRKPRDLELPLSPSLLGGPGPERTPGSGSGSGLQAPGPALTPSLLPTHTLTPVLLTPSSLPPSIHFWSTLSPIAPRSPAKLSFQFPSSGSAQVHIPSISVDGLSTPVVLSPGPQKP
The note with it: protein: recombinant; tags: N-terminal GST; dsDNA, one strand shown. The method, boiled down:
as §1

The next assay concerns the target T3, GABPA (Homo sapiens, UniProt Q06546 1-454).
T3 sequence: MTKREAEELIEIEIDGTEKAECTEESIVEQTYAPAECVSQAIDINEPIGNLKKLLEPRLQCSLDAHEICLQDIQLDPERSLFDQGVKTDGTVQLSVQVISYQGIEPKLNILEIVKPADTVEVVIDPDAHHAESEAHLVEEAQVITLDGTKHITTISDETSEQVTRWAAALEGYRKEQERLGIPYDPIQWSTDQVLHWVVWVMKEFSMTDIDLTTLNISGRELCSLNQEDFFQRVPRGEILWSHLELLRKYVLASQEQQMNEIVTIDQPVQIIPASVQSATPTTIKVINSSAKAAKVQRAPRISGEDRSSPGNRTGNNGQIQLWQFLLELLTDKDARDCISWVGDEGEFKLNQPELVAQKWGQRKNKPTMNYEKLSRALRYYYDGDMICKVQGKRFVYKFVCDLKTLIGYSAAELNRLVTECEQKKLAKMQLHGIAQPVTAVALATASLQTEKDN
Conditions: protein: recombinant; tags: N-terminal GST; dsDNA, one strand shown. The method, boiled down: as §1

A further assay addresses ELF1 (Homo sapiens, UniProt P32519 1-619). Conditions: protein: recombinant; tags: N-terminal GST; dsDNA, one strand shown. The method, boiled down: as §1
The next assay addresses T4, EHF (Homo sapiens, UniProt Q9NZC4 1-300).
T4 sequence: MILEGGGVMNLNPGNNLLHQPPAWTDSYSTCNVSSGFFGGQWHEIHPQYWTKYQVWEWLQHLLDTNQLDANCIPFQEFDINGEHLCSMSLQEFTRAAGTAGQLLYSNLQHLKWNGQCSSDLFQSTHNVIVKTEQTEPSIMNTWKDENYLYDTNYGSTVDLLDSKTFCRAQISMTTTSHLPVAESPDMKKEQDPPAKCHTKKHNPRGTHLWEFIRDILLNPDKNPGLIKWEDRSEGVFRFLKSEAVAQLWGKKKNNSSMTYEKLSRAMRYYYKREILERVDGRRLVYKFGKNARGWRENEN
The note with it: protein: recombinant; tags: N-terminal GST; dsDNA, one strand shown. A digest of the protocol: as §1

A further assay addresses T5, ELK3 (Homo sapiens, UniProt P41970 1-407).
T5 sequence: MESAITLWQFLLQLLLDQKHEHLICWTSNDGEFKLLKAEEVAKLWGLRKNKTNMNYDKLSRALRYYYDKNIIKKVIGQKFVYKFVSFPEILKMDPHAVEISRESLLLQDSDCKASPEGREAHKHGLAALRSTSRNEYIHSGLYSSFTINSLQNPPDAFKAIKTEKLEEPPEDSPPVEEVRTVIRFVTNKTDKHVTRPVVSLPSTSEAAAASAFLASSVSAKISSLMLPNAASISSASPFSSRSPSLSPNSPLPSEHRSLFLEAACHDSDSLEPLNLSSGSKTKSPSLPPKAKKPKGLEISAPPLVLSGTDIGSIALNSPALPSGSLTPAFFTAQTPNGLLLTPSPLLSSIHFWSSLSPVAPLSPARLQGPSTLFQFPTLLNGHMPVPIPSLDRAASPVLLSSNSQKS
The note with it: protein: recombinant; tags: N-terminal GST; dsDNA, one strand shown. A digest of the protocol: as §1

In another assay the target is ETV5 (Homo sapiens, UniProt P41161 1-510). The note with it: protein: recombinant; tags: N-terminal GST; dsDNA, one strand shown. The method, boiled down: as §1
Another assay has as its target HSF1 (Homo sapiens, UniProt Q00613 1-529). The note with it: protein: recombinant; tags: N-terminal GST; chain copies: 3; dsDNA, one strand shown. A digest of the protocol: as §1
The target in another assay is T6, SPIC (Homo sapiens, UniProt Q8N5J4 1-248).
T6 sequence: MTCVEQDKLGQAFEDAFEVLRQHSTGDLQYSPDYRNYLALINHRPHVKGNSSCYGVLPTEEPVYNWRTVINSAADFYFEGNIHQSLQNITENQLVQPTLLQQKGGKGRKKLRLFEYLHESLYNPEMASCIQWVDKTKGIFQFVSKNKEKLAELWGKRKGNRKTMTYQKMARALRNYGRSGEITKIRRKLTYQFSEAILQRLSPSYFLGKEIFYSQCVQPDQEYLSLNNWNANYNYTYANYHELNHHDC
The note with it: protein: recombinant; tags: N-terminal GST; dsDNA, one strand shown. The method, boiled down:
as §1

A further assay addresses ELF4 (Homo sapiens, UniProt Q99607 1-663). Conditions: protein: recombinant; tags: N-terminal GST; dsDNA, one strand shown. The method, boiled down: as §1
The target of a further assay is T7, ELK4 (Homo sapiens, UniProt P28324-2 1-405).
T7 sequence: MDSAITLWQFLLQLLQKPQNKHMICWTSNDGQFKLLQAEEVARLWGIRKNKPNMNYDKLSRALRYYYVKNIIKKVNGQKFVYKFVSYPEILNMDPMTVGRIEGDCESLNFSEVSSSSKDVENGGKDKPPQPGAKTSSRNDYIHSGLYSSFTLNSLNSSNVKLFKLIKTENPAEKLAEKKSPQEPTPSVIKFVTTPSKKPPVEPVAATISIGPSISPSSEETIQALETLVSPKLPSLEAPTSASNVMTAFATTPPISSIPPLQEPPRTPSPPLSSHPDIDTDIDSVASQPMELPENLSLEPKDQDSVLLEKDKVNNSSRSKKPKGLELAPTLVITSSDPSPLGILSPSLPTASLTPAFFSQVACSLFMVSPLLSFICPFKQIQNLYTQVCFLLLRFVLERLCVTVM
Conditions: protein: recombinant; tags: N-terminal GST; dsDNA, one strand shown. A digest of the protocol:
as §1

Another assay concerns the target T8, ELF3 (Homo sapiens, UniProt P78545 1-371).
T8 sequence: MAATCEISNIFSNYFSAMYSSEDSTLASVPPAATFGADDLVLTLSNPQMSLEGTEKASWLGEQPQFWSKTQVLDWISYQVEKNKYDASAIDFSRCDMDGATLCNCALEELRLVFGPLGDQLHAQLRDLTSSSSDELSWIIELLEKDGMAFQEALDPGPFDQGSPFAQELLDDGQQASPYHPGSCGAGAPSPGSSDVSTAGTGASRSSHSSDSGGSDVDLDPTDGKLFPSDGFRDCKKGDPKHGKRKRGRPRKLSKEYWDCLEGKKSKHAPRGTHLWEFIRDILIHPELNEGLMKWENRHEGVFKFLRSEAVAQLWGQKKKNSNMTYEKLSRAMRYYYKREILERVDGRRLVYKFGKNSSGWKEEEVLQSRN
The note with it: protein: recombinant; tags: N-terminal GST; dsDNA, one strand shown. A digest of the protocol: as §1

In another assay the target is CRX (Homo sapiens, UniProt O43186 1-299). Conditions: protein: recombinant; tags: N-terminal GST; dsDNA, one strand shown. The method, boiled down:
as §1

The target of another assay is ETV1 (Homo sapiens, UniProt P50549 1-477). Conditions: protein: recombinant; tags: N-terminal GST; dsDNA, one strand shown. A digest of the protocol: as §1
The target of the next assay is SPI1 (Homo sapiens, UniProt P17947 1-270). The note with it: protein: recombinant; tags: N-terminal GST; dsDNA, one strand shown. A digest of the protocol:
as §1

A further assay addresses SPIB (Homo sapiens, UniProt Q01892 1-262). Conditions: protein: recombinant; tags: N-terminal GST; dsDNA, one strand shown. The method, boiled down: as §1
The next assay deals with T9, FEV (Homo sapiens, UniProt Q99581 1-238).
T9 sequence: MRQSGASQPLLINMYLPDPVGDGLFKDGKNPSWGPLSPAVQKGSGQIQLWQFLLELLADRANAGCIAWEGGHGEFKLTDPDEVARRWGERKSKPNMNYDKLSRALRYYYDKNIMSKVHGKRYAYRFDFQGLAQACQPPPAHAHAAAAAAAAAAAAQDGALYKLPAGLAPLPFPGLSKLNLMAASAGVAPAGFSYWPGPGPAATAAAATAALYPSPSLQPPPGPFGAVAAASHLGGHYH
Conditions: protein: recombinant; tags: N-terminal GST; dsDNA, one strand shown. A digest of the protocol:
as §1

In another assay the target is T10, ETV2 (Homo sapiens, UniProt O00321 1-342).
T10 sequence: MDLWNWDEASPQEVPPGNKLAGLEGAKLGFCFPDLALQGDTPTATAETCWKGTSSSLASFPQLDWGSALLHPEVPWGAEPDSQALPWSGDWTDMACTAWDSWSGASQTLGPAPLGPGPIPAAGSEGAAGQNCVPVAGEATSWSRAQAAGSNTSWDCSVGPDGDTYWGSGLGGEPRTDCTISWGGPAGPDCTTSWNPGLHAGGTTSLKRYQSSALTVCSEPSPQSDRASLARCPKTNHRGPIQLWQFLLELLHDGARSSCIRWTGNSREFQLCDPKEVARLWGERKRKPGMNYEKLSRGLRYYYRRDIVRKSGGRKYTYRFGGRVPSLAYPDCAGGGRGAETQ
Conditions: protein: recombinant; tags: N-terminal GST; dsDNA, one strand shown. The method, boiled down: as §1

ELF1, sequence (P32519 whole entry): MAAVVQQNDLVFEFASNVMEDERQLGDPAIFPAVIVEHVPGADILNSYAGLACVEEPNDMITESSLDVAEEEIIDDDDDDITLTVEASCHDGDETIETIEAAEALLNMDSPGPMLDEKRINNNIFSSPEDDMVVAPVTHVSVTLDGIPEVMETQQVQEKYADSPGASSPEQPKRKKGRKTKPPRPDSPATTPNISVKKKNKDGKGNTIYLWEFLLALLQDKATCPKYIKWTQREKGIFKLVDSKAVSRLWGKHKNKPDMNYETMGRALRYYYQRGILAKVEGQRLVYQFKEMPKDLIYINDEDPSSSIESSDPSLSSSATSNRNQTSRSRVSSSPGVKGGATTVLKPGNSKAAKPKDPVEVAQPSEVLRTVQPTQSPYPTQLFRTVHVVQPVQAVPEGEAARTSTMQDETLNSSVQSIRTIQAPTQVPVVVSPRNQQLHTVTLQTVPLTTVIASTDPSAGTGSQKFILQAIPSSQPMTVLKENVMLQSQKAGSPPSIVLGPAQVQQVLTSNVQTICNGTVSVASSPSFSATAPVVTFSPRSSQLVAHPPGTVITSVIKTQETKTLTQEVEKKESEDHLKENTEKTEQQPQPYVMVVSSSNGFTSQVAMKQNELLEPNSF
HSF1, sequence (Q00613 whole entry): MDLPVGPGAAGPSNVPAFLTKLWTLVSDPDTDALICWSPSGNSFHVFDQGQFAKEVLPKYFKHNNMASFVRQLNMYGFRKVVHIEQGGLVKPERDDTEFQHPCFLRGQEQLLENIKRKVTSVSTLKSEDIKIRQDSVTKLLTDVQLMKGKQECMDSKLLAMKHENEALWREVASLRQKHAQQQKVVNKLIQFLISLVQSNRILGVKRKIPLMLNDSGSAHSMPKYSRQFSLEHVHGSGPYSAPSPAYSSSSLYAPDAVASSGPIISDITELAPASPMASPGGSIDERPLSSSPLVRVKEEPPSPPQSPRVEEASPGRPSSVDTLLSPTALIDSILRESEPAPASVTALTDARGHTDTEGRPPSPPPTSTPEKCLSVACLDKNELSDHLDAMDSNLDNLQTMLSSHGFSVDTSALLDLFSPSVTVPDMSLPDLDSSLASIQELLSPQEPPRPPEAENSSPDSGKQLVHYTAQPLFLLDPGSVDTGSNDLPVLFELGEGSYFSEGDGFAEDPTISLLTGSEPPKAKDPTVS
ETV5, sequence (P41161 whole entry): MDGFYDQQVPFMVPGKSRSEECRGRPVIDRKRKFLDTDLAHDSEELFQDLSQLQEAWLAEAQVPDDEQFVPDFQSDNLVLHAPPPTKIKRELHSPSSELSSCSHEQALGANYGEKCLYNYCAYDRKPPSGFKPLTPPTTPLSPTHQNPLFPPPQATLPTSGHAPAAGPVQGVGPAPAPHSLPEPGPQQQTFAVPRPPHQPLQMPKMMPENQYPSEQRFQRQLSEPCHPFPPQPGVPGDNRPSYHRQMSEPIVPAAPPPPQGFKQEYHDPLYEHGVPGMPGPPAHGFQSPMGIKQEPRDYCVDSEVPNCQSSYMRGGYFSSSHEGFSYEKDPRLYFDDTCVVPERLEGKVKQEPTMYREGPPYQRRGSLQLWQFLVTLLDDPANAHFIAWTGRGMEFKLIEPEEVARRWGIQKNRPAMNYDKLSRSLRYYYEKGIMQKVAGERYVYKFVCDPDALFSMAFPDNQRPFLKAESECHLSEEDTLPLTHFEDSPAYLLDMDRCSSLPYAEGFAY
ETV1, sequence (P50549 whole entry): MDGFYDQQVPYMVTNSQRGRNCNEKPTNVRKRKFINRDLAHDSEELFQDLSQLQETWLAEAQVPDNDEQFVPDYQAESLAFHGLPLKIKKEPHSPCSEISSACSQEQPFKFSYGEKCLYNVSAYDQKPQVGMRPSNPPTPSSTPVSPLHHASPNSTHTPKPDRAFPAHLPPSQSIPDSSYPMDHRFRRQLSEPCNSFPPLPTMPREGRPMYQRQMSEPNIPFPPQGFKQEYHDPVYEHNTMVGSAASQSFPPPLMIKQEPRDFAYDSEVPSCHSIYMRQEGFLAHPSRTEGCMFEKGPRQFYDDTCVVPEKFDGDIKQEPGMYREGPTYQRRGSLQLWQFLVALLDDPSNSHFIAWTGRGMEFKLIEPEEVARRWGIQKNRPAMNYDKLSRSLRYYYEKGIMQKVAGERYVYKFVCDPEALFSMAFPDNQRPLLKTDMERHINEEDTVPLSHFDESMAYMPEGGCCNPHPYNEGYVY
ELF4, sequence (Q99607 whole entry): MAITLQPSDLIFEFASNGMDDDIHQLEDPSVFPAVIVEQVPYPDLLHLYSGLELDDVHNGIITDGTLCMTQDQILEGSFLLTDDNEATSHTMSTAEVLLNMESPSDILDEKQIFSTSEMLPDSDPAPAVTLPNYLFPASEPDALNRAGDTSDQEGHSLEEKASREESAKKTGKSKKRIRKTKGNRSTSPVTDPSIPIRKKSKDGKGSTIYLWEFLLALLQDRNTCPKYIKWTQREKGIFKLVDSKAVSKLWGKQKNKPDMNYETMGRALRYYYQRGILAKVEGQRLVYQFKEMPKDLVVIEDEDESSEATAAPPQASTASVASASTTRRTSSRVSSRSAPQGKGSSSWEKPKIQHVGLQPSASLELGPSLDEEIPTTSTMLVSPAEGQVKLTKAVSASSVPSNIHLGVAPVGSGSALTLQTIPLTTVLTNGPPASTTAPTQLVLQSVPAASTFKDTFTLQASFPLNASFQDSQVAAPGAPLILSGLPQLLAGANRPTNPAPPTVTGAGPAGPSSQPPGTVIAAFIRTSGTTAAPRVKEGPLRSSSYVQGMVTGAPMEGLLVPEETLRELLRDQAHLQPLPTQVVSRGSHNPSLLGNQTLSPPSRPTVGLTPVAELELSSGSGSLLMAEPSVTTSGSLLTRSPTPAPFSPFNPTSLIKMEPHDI
CRX, sequence (O43186 whole entry): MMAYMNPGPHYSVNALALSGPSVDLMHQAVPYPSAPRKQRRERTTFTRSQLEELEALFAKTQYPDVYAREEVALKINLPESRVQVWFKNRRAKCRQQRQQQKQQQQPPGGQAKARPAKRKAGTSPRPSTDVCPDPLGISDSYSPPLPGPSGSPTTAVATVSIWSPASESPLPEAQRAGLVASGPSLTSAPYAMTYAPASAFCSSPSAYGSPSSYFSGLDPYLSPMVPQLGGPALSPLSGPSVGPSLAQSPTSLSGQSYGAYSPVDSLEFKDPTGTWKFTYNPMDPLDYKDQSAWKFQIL
SPIB, sequence (Q01892 whole entry): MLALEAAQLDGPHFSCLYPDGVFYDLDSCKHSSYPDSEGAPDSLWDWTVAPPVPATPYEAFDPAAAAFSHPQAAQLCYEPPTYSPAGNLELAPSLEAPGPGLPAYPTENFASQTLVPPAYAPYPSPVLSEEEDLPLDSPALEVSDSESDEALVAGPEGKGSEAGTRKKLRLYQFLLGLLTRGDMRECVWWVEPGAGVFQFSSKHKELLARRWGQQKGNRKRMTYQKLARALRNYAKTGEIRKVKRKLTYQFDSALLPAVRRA

On to TAGCGA, for which the binding signal in the assay with FLI1 is 1.1 fold enrichment (6-mer frequency, TF over GST control); with ELK1, 1.01 fold enrichment (6-mer frequency, TF over GST control); with GABPA, 1.18 fold enrichment (6-mer frequency, TF over GST control); with ELF1 it was 1.03 fold enrichment (6-mer frequency, TF over GST control); in the assay with EHF, 1.03 fold enrichment (6-mer frequency, TF over GST control); with ELK3, 1.08 fold enrichment (6-mer frequency, TF over GST control). The binding signal in the assay with ETV5 was 1.08 fold enrichment (6-mer frequency, TF over GST control); with HSF1, 1.22 fold enrichment (6-mer frequency, TF over GST control); with SPIC, 1.08 fold enrichment (6-mer frequency, TF over GST control); with ELF4 it was 1.04 fold enrichment (6-mer frequency, TF over GST control); with ELK4, 1.05 fold enrichment (6-mer frequency, TF over GST control); in the assay with ELF3 it was 1.2 fold enrichment (6-mer frequency, TF over GST control). Also, the binding signal in the assay with CRX is 1.24 fold enrichment (6-mer frequency, TF over GST control); with ETV1 it was 1.07 fold enrichment (6-mer frequency, TF over GST control).

CATCGA: the binding signal with FLI1 is 1.12 fold enrichment (6-mer frequency, TF over GST control); in the assay with ELF1, 1.12 fold enrichment (6-mer frequency, TF over GST control); with EHF it was 1.16 fold enrichment (6-mer frequency, TF over GST control); in the assay with SPI1, 1.09 fold enrichment (6-mer frequency, TF over GST control); with SPIB, 1.03 fold enrichment (6-mer frequency, TF over GST control); in the assay with ELK3, 1.03 fold enrichment (6-mer frequency, TF over GST control). The binding signal in the assay with FEV is 1.05 fold enrichment (6-mer frequency, TF over GST control); with ETV5, 1.17 fold enrichment (6-mer frequency, TF over GST control); with HSF1, 1.42 fold enrichment (6-mer frequency, TF over GST control); with SPIC, 1.06 fold enrichment (6-mer frequency, TF over GST control); with ELF4, 1.12 fold enrichment (6-mer frequency, TF over GST control); in the assay with ELK4 it was 1.06 fold enrichment (6-mer frequency, TF over GST control). Further, the binding signal with ETV2 was 1.16 fold enrichment (6-mer frequency, TF over GST control); in the assay with ELF3 it was 1.04 fold enrichment (6-mer frequency, TF over GST control); with CRX, 1.05 fold enrichment (6-mer frequency, TF over GST control); with ETV1, 1.05 fold enrichment (6-mer frequency, TF over GST control).
